# Screening data as filed in PubChem.
# TDP43 rescue = TDP-43 toxicity inhibition in yeast. 410,000 tested, 1.8% active. Potency, µM (highest dose often 46.1 µM), without a hit: at the top dose growth rescue (activation), actives largely listed as activators. TDP-43 expressing yeast growth rescue, BacTiter-Glo, 24 h; also: % of control where 0% means no effect; nearly all actives have a fitted effect of over 50% in size
#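 Yeast expressing TDP-43 (pregrown in raffinose, seeded at OD600=0.02 in galactose medium) exposed to compounds 24 hr at 30 deg C. Growth read by BacTiter-Glo luminescence; rescue of toxicity appears as increased signal.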
# ERG-DNA inh = blocks human ERG Ets domain binding to DNA; fluorescence polarization, His-ERG Ets domain / labelled DNA; Potency, µM (doses to about 76.9 µM), for inactives: at the top dose FP activity, negative = inhibition, actives largely listed as inhibitors; 370,000 tested, 0.028% active; active = well fitted inhibition curve with a large enough effect in the polarisation, with a control signal flat; inconclusive = small, poorly fitted or top-dose-only effect, or effect the other way, or a change in a side signal; inactive = no such curve, though single readings can be large or run the other way; the % refers to the polarisation;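 also: polarization taken with two DNA probes labelled with fluorescein and Texas red; % of control where 0% means no effect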
# Target sequence (P11308 whole entry, looked up, the tested form may be a part): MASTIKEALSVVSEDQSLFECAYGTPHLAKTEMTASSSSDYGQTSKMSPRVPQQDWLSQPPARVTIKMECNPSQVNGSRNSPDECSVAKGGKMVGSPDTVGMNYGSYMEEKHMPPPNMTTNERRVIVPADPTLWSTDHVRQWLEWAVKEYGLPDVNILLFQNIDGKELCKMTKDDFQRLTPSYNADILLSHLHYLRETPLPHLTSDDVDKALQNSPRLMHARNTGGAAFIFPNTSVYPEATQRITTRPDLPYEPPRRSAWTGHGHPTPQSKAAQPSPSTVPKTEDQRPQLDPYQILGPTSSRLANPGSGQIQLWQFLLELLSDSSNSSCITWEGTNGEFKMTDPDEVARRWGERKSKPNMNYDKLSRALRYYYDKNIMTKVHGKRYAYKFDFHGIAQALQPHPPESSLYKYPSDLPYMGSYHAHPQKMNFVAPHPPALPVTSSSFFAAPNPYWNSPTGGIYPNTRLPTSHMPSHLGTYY
#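 His-tagged ERG Ets domain (1 uM in the protein solution; 300mM KCl, 50mM Tris-HCl, 1mM EDTA, 1mM DTT, pH 7.5) received compound, then a probe mix of 5 nM fluorescein-DNA and 100nM Texas-615-DNA. Fluorescence polarization was read for both dyes.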
# FUS yeast rescue = FUS proteinopathy suppression in yeast; AID 1347120; Potency, µM (doses to about 76.6 µM), usual class: activators; S. cerevisiae FUS-expressing, growth rescue, OD600, 24 h; 390,000 tested, 0.24% active;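 also: plate controls were DMSO vehicle for no effect and reference control for full effect; nearly all actives have a fitted effect of over 55% in size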
#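 Read-out: OD at 600 nm after 24hr at 30C, reporting rescue of FUS-induced yeast toxicity. Cells at OD 0.005 in galactose (2%) minimal medium; compounds tested in a dilution series; CP55940 titration from 92uM final as control.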
# Mito fusion yeast = mitochondrial division inhibition or fusion activation | S. cerevisiae fusion-defective mutant growth rescue, CellTiterGlo 48 h | Potency, µM (series often up to 46.1 µM), inactives show at the top dose growth rescue (activation), usual class: activators | 320,000 tested, 0.23% active | AID 485298; also: % of control where 0% means no effect; nearly all actives have a fitted effect of over 45% in size
#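 Growth-rescue viability read-out: after 48 h at the non-permissive 37C in glycerol/ethanol YPEG, yeast mitochondrial fusion mutants are measured by CellTiterGlo luminescence; compounds (23 nl pinned per well) restoring growth score as division inhibitors or fusion activators.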
# Abeta rescue = compounds reversing amyloid beta toxicity in yeast; yeast expressing A-beta42, growth rescue, OD600, 48 h; response scale: 0% DMSO, 100% iron-clioquinol control; Potency, µM (titrated, usually from 46.1 µM), usual class: activators; 410,000 tested, 0.063% active; AID 1347071; also: nearly all actives have a fitted effect of over 55% in size
#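 Yeast growth medium received pinned compounds, then yeast cells expressing toxic A-beta were added; plates incubated at 30 C for 48 hr. Growth read as absorbance at 600 nm, normalized to DMSO and equimolar FeCl3 plus clioquinol controls.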
# aSyn yeast inh = alpha-synuclein toxicity inhibition in yeast; 370,000 tested, 0.14% active; AID 652106; Yeast expressing alpha-synuclein, growth rescue, BacTiter-Glo, 24 h; Potency, µM (titrated, usually from 46.1 µM), for the others: at the highest dose growth rescue (activation), hits mostly activators; also: % of control where 0% means no effect; nearly all actives have a fitted effect of over 65% in size
#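 Rescue of yeast growth: cells expressing toxic alpha-synuclein, induced in galactose at OD600 0.02, incubated with compound 24 h at 30 C. ATP luminescence quantified growth; inhibitors of toxicity appear as activators.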
# * hit, by the source's call; i = inactive; ? = inconclusive; / = no result given; [ ] = dose if it differs, or a comment. Only some compounds are listed: those with a hit (about 2.2% of all), similar ones and a draw of the others. Unless noted, calls follow the shape of the dose curve; as a rule, active = well fitted curve in the direction sought with a large enough effect; inconclusive = small, poorly fitted or top-dose-only effect, or another doubt; inactive = no such curve, though single readings can be large; an effect the other way counts as inactive or inconclusive. Potency is read from the fitted curve at half-maximal effect.
SMILES,TDP43 rescue,ERG-DNA inh,FUS yeast rescue,Mito fusion yeast,Abeta rescue,aSyn yeast inh
COc1cccc2cc(-c3nc4ccccc4o3)c(=O)oc12,3.2µM*,3%,i,0%,i,3.2µM*
Cc1cc(=O)c2cc(C(=O)Nc3ccccc3)ccc2[nH]1,0%[9.22 µM],4%,i,/,i,/
CC(=O)Nc1sc2c(c1C#N)CCCC2,16%,2%,i,5%,i,0%
COc1ccc(-n2cnnc2SCc2ncc(-c3ccccc3)o2)cc1,13%,3%,i,0%,i,1%
CC(C)[C@H](NC(=O)OC(C)(C)C)c1nnc(S(=O)(=O)Cc2c(F)cccc2Cl)o1,11µM*,12%,i,-13%,i,-22%
COC(=O)NC1c2ccccc2Oc2ccc(C)cc21 (centres undefined),13µM*,-3%,i,4%,i,3%
COc1ccccc1OCCn1cc(/C=N/NC(=O)c2ccncc2)c2ccccc21,13µM*,-12%,i,7%,i,10%
COc1ccc(Cn2cc(CN3CCc4onc(-c5ccc(Br)cc5)c4C3=O)nn2)cc1,18µM*,/,?,/,i,19%
COc1ccc(C2Nc3ccccc3C(=O)N2Cc2ccco2)cc1COc1c(C)cc(NC(C)=O)cc1C (centres undefined),/,/,10µM*,/,/,/
C[C@@H]1CCCN1c1ccc2c(c1)O[C@@H]1CCN(C1)S2(=O)=O,/,/,i,/,/,/
O=C(CCCC(=O)OCC(Cl)=C(Cl)Cl)Nc1cccc(F)c1,14µM*,0%,i,0%,i,6%
N/C(=N\OC(=O)c1cnn(-c2ccccc2)c1C(F)(F)F)c1cc(C(F)(F)F)cc(C(F)(F)F)c1,-9%,1%,i,1%,i,0%
Cc1ccc(CCNC(=O)c2ccc3c(c2)N(Cc2ccccc2F)C(=O)c2ccccc2S3=O)cc1 (centres undefined),12%,1%,i,/,i,/
COc1ccc(CSc2nnc(SCC(=O)Nc3ccc4c(c3)OCO4)s2)cc1,/,/,i,/,/,/
O=C(COC(=O)CSc1ccc([N+](=O)[O-])cc1)NCC1CCCO1 (centres undefined),2%,-1%,i,4%,i,-6%
O=C(NNc1nc2cc3c(cc2s1)OCO3)c1cccc(F)c1,5.6µM*,11%,i,-3%,i,9%
Cc1nc(Nc2ccccc2Cl)sc1C(=O)Nc1ccccc1,10%,7%,i,16µM*,i,-10%
Cc1c2cnn(CC(=O)N3CCN(c4ccc(F)cc4)CC3)c(=O)c2c(C)n1Cc1ccc(F)cc1,-17%,-1%,i,/,i,/
CC1=CC2=NC(=O)/C(=C\c3cccn3CCOc3cc(C)ccc3C)C(=N)N2O1,16µM*,4%,i,?,i,5%
COc1ccc(S(=O)(=O)Nc2ccc(F)c(F)c2)cc1C(=O)N1CCOCC1,2%,-2%,i,-6%,i,-3%
COc1ccc([C@H]2CC(=O)C=C(c3cc(F)ccc3F)C2)cc1OC,22µM*,6%,i,?,i,7%
CC[C@H](C)[C@@H]1NC(=O)[C@H]([C@@H](C)CC)NC(=O)[C@@H](CC(C)C)NC(=O)[C@H](Cc2ccccc2)NC(=O)[C@H](Cc2ccccc2)NC(=O)[C@@H]2CCCN2C(=O)[C@@H]2CCCN2C(=O)[C@H](C(C)C)NC(=O)[C@H](CC(C)C)NC1=O,19%,13%,18µM*,/,i,0%
Cc1ccc(-n2ncc(C(=O)NCc3ccc4c(c3)OCO4)c2C2CCN(C(=O)OC(C)(C)C)CC2)c(C)c1,9%,3%,?,/,?,/
Cc1nc(-c2nc(-c3c(C(=O)NN)noc3C)cs2)cs1,-16%[0.397 µM],11%,i,3%,i,-7%
Cc1cc(N/N=C\c2ccccc2)nc(-c2ccccc2O)n1,26%,-2%,i,7%,i,-10%
SMILES,TDP43 rescue,ERG-DNA inh,FUS yeast rescue,Mito fusion yeast,Abeta rescue,aSyn yeast inh
O=[N+]([O-])/C=C/c1cn(Cc2ccccc2)c2ccccc12,10µM*,-6%,i,2%,i,1%
CC1(OC(=O)c2cccs2)C(=O)C=C2C=C(C3CC3)OC=C2C1=O (centres undefined),20µM*,-19%,i,/,i,-6%
CCN(C(=O)COC(=O)c1ccc(O)cc1)c1cccc2ccccc12,?,-5%,i,/,7.9µM*,29%
O=C(COc1ccccc1)Nc1nnc(-c2ccc(Cl)s2)o1,8.9µM*,0%,i,1%,?,18µM*
C=CCc1c(C)nc2nc(SCC(=O)Nc3ccc(C)c(C)c3)nn2c1C,29%,-3%,i,/,i,/
Cc1c(C(=O)NCc2ccc(Cl)cc2)sc2nc3n(c(=O)c12)CCCC3,?,0%,i,/,i,/
CN(C)C(=O)/C=C\c1cn(-c2ccccc2)nc1-c1ccc2c(c1)OCCO2,0%[0.397 µM],-5%,i,18µM*,i,8%
O=C(Nc1nc(-c2ccc(Cl)cc2)cs1)C1CCCO1 (centres undefined),?,-1%,i,-1%,i,2%
CC(=O)Oc1ccccc1-c1nc(/C=C/c2ccccc2)no1,18µM*,45%,i,-6%,i,-14%
Cc1ccc(C(=O)C=Cc2ccc3c(c2)OCO3)c(C)c1,?,/,i,/,i,8%
COc1cc(NC(=S)NCCN2CCOCC2)cc(OC)c1OC,-13%,2%,i,3%,25µM*,-9%
COc1cc(C=Nn2c(-c3cc(C)[nH]n3)n[nH]c2=S)cc(Br)c1O,/,/,i,/,/,/
Fc1ccc(CSc2nnc(-c3ccncc3)o2)cc1,13µM*,7%,i,1%,i,0%
O=C(/C=C/c1ccccc1[N+](=O)[O-])OCC(=O)c1ccccc1,20µM*,-10%,i,-6%,i,10%
CN(c1ccccc1)S(=O)(=O)c1ccc(NC(=O)c2ccccc2)cc1,15%,-1%,/,22µM*,i,11%
O=C(NCc1ccc2c(c1)CCN2C(=O)c1ccccc1)c1ccco1,17%,1%,i,/,i,/
Cn1ccsc1=NC(=O)c1ccc(Cl)cc1,11µM*,5%,i,5%,i,-6%
Cc1ccc(C(=O)N(CC(C)C)c2nc3ccccc3s2)o1,26%,-3%,i,-16%,i,-9%
CN(CC(=O)Nc1cccc(F)c1)C(=O)/C=C/c1ccc(Br)s1,-18%,7%,i,7%,i,0%
O=C(NCC1CCCO1)c1cc2ccccc2[nH]1 (centres undefined),13%,10%,i,-2%,i,-9%
